Reference: PubChem BioAssay (Tox21)
“And” between values parts separate entries of the source, which are not always exact repeats. Equal entries are not always repeated. Unmarked numbers belong to inactive results. Results filed as inconclusive are left out. Entries that show only a call come without a potency. The source made the active and inactive calls. Unless noted, calls follow the shape of the full dose curve.

How the values were obtained:
[1] = Nuclear factor erythroid 2-related factor 2/antioxidant responsive element (Nrf2/ARE) small molecule agonists: luciferase reporter gene qHTS assay in human keratinocytes (AID 1919969); also: nearly all actives have a fitted effect of over 35% in size; also: potency is read from the fitted curve at half-maximal effect
[2] = target: Gonadotropin-releasing hormone receptor (Homo sapiens) (UniProt P30968); assay: Human gonadotropin-releasing hormone receptor (GnRHR) small molecule agonists, calcium flux assay in GnRHR-HEK293 cells (AID 1920063); also: nearly all actives have a fitted effect of over 35% in size
Gonadotropin-releasing hormone receptor (Homo sapiens), sequence (P30968 whole entry, looked up): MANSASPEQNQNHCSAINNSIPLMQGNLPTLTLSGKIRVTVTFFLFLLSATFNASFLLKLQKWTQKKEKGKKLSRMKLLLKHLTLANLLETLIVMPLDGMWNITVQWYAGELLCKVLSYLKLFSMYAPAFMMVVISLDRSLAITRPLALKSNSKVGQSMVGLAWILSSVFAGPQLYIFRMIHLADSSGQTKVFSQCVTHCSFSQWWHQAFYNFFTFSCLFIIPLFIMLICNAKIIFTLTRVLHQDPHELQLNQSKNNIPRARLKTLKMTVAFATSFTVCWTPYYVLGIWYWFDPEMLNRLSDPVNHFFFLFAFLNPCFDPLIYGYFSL
In short: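 Cells: HEK293 stably expressing human GnRHR. Steps: overnight (18 h) culture, 1 h calcium dye loading at 37 C, compound addition, kinetic fluorescence read at 480/540 nm. Each compound tested at 15 concentrations in triplicate.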

[3] = target: KiSS-1 receptor (Homo sapiens) (UniProt Q969F8); assay: Human kisspeptin (KISS1R) small molecule agonists, calcium flux assay in KISS1R-HEK293 cells (AID 1920064; active = well fitted activation curve with a large enough effect in the repeat runs)
KiSS-1 receptor (Homo sapiens), sequence (Q969F8 whole entry, looked up): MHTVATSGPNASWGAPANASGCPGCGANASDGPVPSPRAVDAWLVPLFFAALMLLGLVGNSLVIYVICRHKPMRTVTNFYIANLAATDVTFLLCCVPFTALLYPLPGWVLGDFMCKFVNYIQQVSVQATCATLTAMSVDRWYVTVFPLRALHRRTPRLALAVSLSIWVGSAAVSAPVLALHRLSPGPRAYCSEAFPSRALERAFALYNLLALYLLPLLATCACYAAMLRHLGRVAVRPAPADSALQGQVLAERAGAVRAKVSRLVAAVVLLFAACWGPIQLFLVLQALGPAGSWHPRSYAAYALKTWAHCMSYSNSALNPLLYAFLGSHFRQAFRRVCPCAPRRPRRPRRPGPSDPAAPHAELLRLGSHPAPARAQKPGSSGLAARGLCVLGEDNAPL
In short: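 Cells plated and incubated 18 h; dye added, 1 h at 37 C; compounds in DMSO pinned in; signal read at 480/540 nm every second for 3 min. Each compound tested at 15 concentrations in triplicate.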

[4] = p53 small molecule agonists, cell-based qHTS assay with human liver microsomes (AID 1963577)
In short: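 Cells carrying a p53-responsive bla reporter were rested 5 h (37 C, 5% CO2) before compound transfer. Human liver microsomes plus NADPH, 0.5 mg/mL final apiece, supplied metabolism during the 16 h 37 C exposure.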

[5] = p53 small molecule agonists, cell-based qHTS assay with rat liver microsomes (AID 1963578)
In short: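 Fluorescence from a beta-lactamase reporter under a p53 response element was measured after cells had been incubated 16 h at 37 C with test compound and rat liver microsomes plus NADPH (0.5 mg/mL final each).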

[6] = p53 small molecule agonists, cell-based qHTS assay with human liver microsomes: qHTS cell viability counter screen (AID 1963579); also: nearly all actives have a fitted effect of over 45% in size; also: potency is read from the fitted curve at half-maximal effect
In short: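 Seed p53RE-bla cells at 4,000 per well; incubate 5 h at 37 C; add compound, human liver microsomes and NADPH; incubate 16 h at 37 C; add CellTiter-Glo; after 30 min at room temperature, read luminescence.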

[7] = p53 small molecule agonists, cell-based qHTS assay with rat liver microsomes: qHTS cell viability counter screen (AID 1963580); also: nearly all actives have a fitted effect of over 45% in size
In short: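 In HCT-116 cells carrying a p53 response element-bla reporter, compounds were metabolically activated in situ by rat liver microsomes with NADPH over 16 h. Cell ATP content then served as the cytotoxicity measure.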

[8] = p53 small molecule agonists, cell-based qHTS assay: qHTS cell viability counter screen (AID 1963581); also: nearly all actives have a fitted effect of over 45% in size
In short: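 Cells: HCT-116 with p53 response element-driven beta-lactamase. Treatment: 16 h, 37 C, compounds in DMSO. Read: CellTiter-Glo luminescence after 30 min RT.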

[9] = target: 5-hydroxytryptamine receptor 2A (Homo sapiens) (UniProt P28223); assay: 5-hydroxytryptamine receptor 2A (HTR2A) small molecule antagonists, cell-based qHTS assay (AID 1963586); also: nearly all actives have a fitted effect of over 45% in size; also: potency is read from the fitted curve at half-maximal effect
5-hydroxytryptamine receptor 2A (Homo sapiens), sequence (P28223 whole entry, looked up): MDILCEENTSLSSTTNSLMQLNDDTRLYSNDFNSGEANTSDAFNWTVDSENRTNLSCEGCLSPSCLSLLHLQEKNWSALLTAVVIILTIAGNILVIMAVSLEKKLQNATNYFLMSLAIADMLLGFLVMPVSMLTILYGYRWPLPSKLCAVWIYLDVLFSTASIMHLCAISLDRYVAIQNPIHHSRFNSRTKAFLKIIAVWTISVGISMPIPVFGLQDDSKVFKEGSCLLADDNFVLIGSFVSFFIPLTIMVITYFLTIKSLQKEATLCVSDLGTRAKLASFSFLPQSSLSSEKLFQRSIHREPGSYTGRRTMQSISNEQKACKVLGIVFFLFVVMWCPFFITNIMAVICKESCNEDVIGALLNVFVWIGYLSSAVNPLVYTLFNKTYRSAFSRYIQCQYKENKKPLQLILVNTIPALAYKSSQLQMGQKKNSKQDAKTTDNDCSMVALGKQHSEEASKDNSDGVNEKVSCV
In short: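 Antagonist-mode intracellular calcium assay: DOI (4 nM) added after 5 min compound pre-incubation at room temperature to dye-loaded HTR2A-CHO cells. Fluorescence followed for 3 min, sampled every second.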

[10] = target: 5-hydroxytryptamine receptor 2A (Homo sapiens) (UniProt P28223); assay: 5-hydroxytryptamine receptor 2A (HTR2A) small molecule agonists, cell-based qHTS assay (AID 1963587); also: nearly all actives have a fitted effect of over 30% in size
In short: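 HTR2A-CHO cells, plated 18 h at 37 C/5% CO2, dye-loaded 1 h at 37 C; compounds in DMSO added by pin tool (agonist mode). Intracellular calcium flux read as kinetic fluorescence on FDSS over 2 min at 1 s intervals.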

[11] = target: Muscarinic acetylcholine receptor M1 (Homo sapiens) (UniProt P11229); assay: Cholinergic receptor muscarinic 1 (CHRM1) small molecule antagonists, cell-based qHTS assay (AID 1963588); also: nearly all actives have a fitted effect of over 40% in size; also: potency is read from the fitted curve at half-maximal effect
Muscarinic acetylcholine receptor M1 (Homo sapiens), sequence (P11229 whole entry, looked up): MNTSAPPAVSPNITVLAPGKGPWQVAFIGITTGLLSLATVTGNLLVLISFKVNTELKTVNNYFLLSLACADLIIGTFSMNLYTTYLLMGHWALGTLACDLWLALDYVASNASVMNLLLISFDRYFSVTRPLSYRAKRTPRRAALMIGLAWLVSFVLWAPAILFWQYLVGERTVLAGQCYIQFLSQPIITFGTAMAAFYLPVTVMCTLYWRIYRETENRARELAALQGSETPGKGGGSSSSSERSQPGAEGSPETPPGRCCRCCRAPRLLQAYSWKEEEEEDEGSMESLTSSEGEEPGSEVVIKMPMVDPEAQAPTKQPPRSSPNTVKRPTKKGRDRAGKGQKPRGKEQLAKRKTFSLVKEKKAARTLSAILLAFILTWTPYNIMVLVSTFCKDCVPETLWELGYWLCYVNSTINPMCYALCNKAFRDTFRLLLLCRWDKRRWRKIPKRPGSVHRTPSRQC
In short: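 CHRM1-CHO calcium-flux assay, antagonist mode. Cells were seeded 18 h, dye-loaded 1 h at 37 C and given compound for 5 min at RT, then acetylcholine was added at 50nM. FDSS fluorescence was read 3 min; 15 concentrations, three runs.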

[12] = target: Muscarinic acetylcholine receptor M1 (Homo sapiens) (UniProt P11229); assay: Cholinergic receptor muscarinic 1 (CHRM1) small molecule agonists, cell-based qHTS assay (AID 1963589); also: nearly all actives have a fitted effect of over 35% in size
In short: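 Agonist-mode qHTS in CHO cells stably carrying human muscarinic M1. Intracellular calcium is tracked by fluorescence every second after compound transfer; each compound runs at 15 concentrations in three independent runs.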

[13] = target: Beta-2 adrenergic receptor (Homo sapiens) (UniProt P07550); assay: Adrenergic beta2 receptor (ADRB2) small molecule antagonists, cell-based qHTS assay (AID 1963592); also: series mostly up to about 92 µM; nearly all actives have a fitted effect of over 50% in size
Beta-2 adrenergic receptor (Homo sapiens), sequence (P07550 whole entry, looked up): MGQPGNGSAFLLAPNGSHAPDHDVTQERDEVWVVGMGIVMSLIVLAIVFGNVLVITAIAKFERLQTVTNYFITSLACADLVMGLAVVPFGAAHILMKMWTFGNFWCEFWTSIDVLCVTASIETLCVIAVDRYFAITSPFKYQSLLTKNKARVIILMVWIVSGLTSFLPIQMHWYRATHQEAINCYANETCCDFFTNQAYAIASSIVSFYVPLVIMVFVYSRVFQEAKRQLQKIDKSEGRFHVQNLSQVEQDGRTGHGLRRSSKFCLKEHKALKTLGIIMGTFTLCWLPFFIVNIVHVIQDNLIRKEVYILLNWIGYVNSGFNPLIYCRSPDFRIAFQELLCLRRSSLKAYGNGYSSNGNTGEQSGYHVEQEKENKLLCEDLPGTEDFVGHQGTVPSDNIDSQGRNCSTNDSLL
In short: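 Cells (CHO, stable ADRB2 overexpression) incubated 18-20hr at 37C; compounds added from DMSO; agonist mix (1nM isoproterenol, 100uM IBMX, 25uM Ro-20-1724) added; 0.5hr RT; d2-cAMP and anti-cAMP-cryptate added; 1hr RT; 665/615 nm read.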

[14] = target: D(2) dopamine receptor (Homo sapiens) (UniProt P14416); assay: Dopamine D2 receptor (DRD2) small molecule agonists, cell-based qHTS assay (AID 1963594); also: nearly all actives have a fitted effect of over 35% in size
D(2) dopamine receptor (Homo sapiens), sequence (P14416 whole entry, looked up): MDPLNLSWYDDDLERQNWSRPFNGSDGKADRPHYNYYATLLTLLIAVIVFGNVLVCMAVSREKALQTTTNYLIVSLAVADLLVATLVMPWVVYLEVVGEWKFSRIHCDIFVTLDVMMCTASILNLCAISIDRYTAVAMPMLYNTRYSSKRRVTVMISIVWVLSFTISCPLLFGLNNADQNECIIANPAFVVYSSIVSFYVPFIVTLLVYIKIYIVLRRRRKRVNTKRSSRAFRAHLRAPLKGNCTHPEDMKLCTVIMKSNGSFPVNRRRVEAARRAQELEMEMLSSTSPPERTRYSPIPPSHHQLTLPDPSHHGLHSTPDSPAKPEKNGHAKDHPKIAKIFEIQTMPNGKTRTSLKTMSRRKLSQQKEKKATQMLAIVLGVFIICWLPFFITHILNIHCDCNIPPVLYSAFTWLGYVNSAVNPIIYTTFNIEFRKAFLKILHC
In short: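 HEK293 cells stably expressing DRD2 were cultured 24 h at 37 C, then given Ro20-1724 (0.1 mM final) and compounds for 10 min at room temperature. NKH477 (200nM) was then added for 30 min. cAMP was read by HTRF.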

[15] = target: D(2) dopamine receptor (Homo sapiens) (UniProt P14416); assay: Dopamine D2 receptor (DRD2) small molecule antagonists, cell-based qHTS assay (AID 1963595; active = well fitted inhibition curve with a large enough effect in the signal ratio in the repeat runs, with a control signal flat; the % refers to the signal ratio; also: potency is read from the fitted curve at half-maximal effect)
In short: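 HEK293 cells stably expressing DRD2 were preincubated with 0.1 mM Ro20-1724, then with compound for 10 min at room temperature. Cells were stimulated with 200 nM NKH477 plus 12 nM quinpirole for 30 min, and cAMP was read by HTRF.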

[16] = cAMP Responsive Elements (CRE) small molecule agonists, cell-based qHTS assay (AID 1963590)
In short: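 Agonist mode qHTS in CRE-bla HEK 293T cells: compounds dosed from DMSO for 3 h at 37 C/5% CO2, followed by LiveBLAzer B/G FRET substrate for 2 h at room temperature.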

[17] = cAMP Responsive Elements (CRE) small molecule antagonists, cell-based qHTS assay (AID 1963591; active = well fitted inhibition curve with a large enough effect in the signal ratio in the repeat runs, not every such curve was filed as active; the % refers to the signal ratio)
In short: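 Antagonist mode: test compounds are co-incubated with the adenylyl cyclase activator NKH477 (0.25 uM final) on CRE-bla HEK293T cells for 3 h at 37 °C, followed by LiveBLAzer substrate loading.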

[18] = target: Beta-2 adrenergic receptor (Homo sapiens) (UniProt P07550); assay: Adrenergic beta2 receptor (ADRB2) small molecule agonists, cell-based qHTS assay (AID 1963593);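 also: CHO cells stably overexpressing human ADRB2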
In short: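 CHO cells stably over-expressing ADRB2 were plated overnight at 37C, then dosed with compounds plus a stimulation mix containing 100uM IBMX and 25uM Ro-20-1724 for 0.5hr at room temperature. cAMP was measured by HTRF competition, 1hr.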

[19] = G protein-coupled receptor (GPCR) small molecule agonists, calcium flux assay: HEK293 wild type cell line counter screen (AID 1920065)
In short: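 Counter-screen of the Tox21 10K library for non-specific calcium release: dye-loaded cells received compounds in DMSO and were monitored by kinetic fluorescence (480/540 nm, 3 min). Fifteen concentrations, run in triplicate.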

[20] = p53 small molecule agonists, cell-based qHTS assay (AID 1963582; active = well fitted activation curve with a large enough effect in the signal ratio in the repeat runs, not every such curve was filed as active; the % refers to the signal ratio)
In short: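 Quantitative HTS in p53RE-bla cells: after a 5 h settling period, compounds delivered in DMSO were left on cells for 16 h at 37 C, and reporter induction was measured as fluorescence following 2 h substrate loading.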

SMILES	Potency [1]	Potency [2]	Potency [3]	Potency [4]	Potency [5]	Potency [6]	Potency [7]	Potency [8]	Potency [9]	Potency [10]	Potency [11]	Potency [12]	Potency [13]	Potency [14]	Potency [15]	Potency [16]	Potency [17]	Potency [18]	Potency [19]	Potency [20]
O=c1cc(-c2ccccc2)oc2cc(O)cc(O)c12	24.3 µM (active)	inactive	inactive	inactive	inactive	inactive	inactive	inactive	inactive	inactive	inactive	inactive	inactive	inactive	inactive	–	–	–	–	–
CCC(Cl)C(Cl)C(Cl)CC(Cl)C(Cl)C(C)Cl (stereo not given)	48.6 µM (active)	inactive	inactive	inactive	inactive	inactive	inactive	inactive	inactive	inactive	inactive	inactive	inactive	–	inactive	inactive	inactive	inactive	–	–
Nc1ccc(O)c([N+](=O)[O-])c1	19.3 µM (active)	inactive	inactive	–	–	–	inactive	–	–	inactive	inactive	inactive	–	–	–	–	–	–	inactive	–
CCc1oc2ccccc2c1C(=O)c1cc(Br)c(O)c(Br)c1	inactive	inactive	inactive	–	–	–	inactive	inactive	–	–	–	–	inactive	inactive	inactive	inactive	inactive	–	inactive	–
O=C(CC(=O)c1ccccc1)c1ccccc1	32.9 µM (active)	inactive	inactive	inactive	–	inactive	–	inactive	inactive	–	inactive	inactive	inactive	–	inactive	–	inactive	inactive	–	inactive
c1ccc(OCc2ccc(CCCN3CCOCC3)cc2)cc1	inactive	inactive	inactive	inactive	inactive	inactive	inactive	inactive	20.5 µM (active)	inactive	2.05 µM (active)	inactive	inactive	inactive	inactive	inactive	–	–	–	–
CCC1=C[C@@H]2CN(C1)Cc1c([nH]c3ccccc13)[C@@](C(=O)OC)(c1cc3c(cc1OC)N(C)[C@H]1[C@@](O)(C(=O)OC)[C@H](OC(C)=O)[C@]4(CC)C=CCN5CC[C@]31[C@@H]54)C2	0.376 µM (active)	inactive	inactive	–	–	–	–	–	–	–	–	–	inactive	inactive	inactive	–	–	inactive	inactive	–
COc1cc2ncnc(Nc3ccc(F)c(Cl)c3)c2cc1OCCCN1CCOCC1	inactive	inactive	inactive	inactive	inactive	inactive	inactive	–	inactive	inactive	inactive	inactive	inactive	inactive	29.8 µM (active)	–	–	inactive	–	–
O=C1c2ccccc2C(=O)N1SC1CCCCC1	21.7 µM (active) and 24.3 µM (active)	inactive	inactive	inactive	inactive	inactive	inactive	inactive	inactive	–	inactive	inactive	inactive	inactive	inactive	–	–	inactive	–	inactive
C#Cc1cccc(Nc2ncnc3cc(OCCOC)c(OCCOC)cc23)c1	inactive	inactive	inactive	–	–	inactive	inactive	inactive	–	inactive	inactive	inactive	–	inactive	inactive	–	–	inactive	–	–
N#Cc1ccccc1O	inactive	inactive	inactive	–	–	inactive	inactive	inactive	inactive	inactive	inactive	inactive	inactive	inactive	inactive	inactive	inactive	inactive	–	–
COC(=O)Nc1nc2ccc(C(=O)c3cccs3)cc2[nH]1	2.66 µM (active)	inactive	inactive	–	inactive	–	–	–	–	–	–	–	inactive	inactive	inactive	–	inactive	–	–	–
O=C(N/N=C/c1ccccc1O)c1ccncc1	6.68 µM (active)	inactive	–	inactive	inactive	7.93 µM (active)	inactive	inactive	–	inactive	–	inactive	inactive	–	–	inactive	inactive	–	inactive	inactive
